About 2,000 (36%) of roughly 5,500 compounds were called active. About 18% were inconclusive and are not listed. Cut-off read from the data, not from the text of the source: active = normalized growth mostly below about 0.91 (no sharp cut-off); inconclusive = no clear call, values can overlap the other calls; inactive = mostly above about 0.92. This is one part of the list.
Assay: chemical genetic growth profiling, strain panel (AID 1159580);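 note: tested at 20 µM; growth read once vehicle control cultures reached saturation at 30 °C; 1 = growth at the plate median or of vehicle wells; lower values mean less growth of the strain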
Settings: growth OD

Measured: normalized growth

COP(=S)(OC)Oc1ccc(SC)c(C)c1
active: S. cerevisiae deletion strains, locus YLR320W, strain mms22, active compounds read low 0.857 | S. cerevisiae deletion strains, locus YNL071W, strain lat1, active compounds read low 0.879
inactive: S. cerevisiae deletion strains, locus YJR075W, strain HOC1, active compounds read low 1.01 | S. cerevisiae deletion strains, locus YKL009W, strain mrt4, active compounds read low 0.942 | S. cerevisiae deletion strains, locus YKL068W, active compounds read low 0.996 | S. cerevisiae deletion strains, locus YKL085W, strain MDH1 (second series), active compounds read low 0.999 | S. cerevisiae deletion strains, locus YKL085W, strain MDH1, active compounds read low 0.999 | S. cerevisiae deletion strains, locus YKL160W, strain elf1, active compounds read low 0.999 | S. cerevisiae deletion strains, locus YKL190W, strain CNB1, active compounds read low 1 | S. cerevisiae deletion strains, locus YKR001C, strain vps1, active compounds read low 0.986 | S. cerevisiae deletion strains, locus YKR026C, strain gcn3, active compounds read low 1.01 | S. cerevisiae deletion strains, locus YKR091W, strain srl3, active compounds read low 0.995 | S. cerevisiae deletion strains, locus YLL001W, strain dnm1, active compounds read low 0.986 | S. cerevisiae deletion strains, locus YLL026W, active compounds read low 0.972 | S. cerevisiae deletion strains, locus YLL041C, strain sdh2, active compounds read low 1 | S. cerevisiae deletion strains, locus YLR027C, strain aat2, active compounds read low 0.988 | S. cerevisiae deletion strains, locus YLR039C, strain RIC1, active compounds read low 1.02 | S. cerevisiae deletion strains, locus YLR058C, strain SHM2, active compounds read low 1.01 | S. cerevisiae deletion strains, locus YLR102C, strain apc9, active compounds read low 0.985 | S. cerevisiae deletion strains, locus YLR221C, strain rsa3, active compounds read low 0.92 | S. cerevisiae deletion strains, locus YLR258W, strain gsy2, active compounds read low 0.979 | S. cerevisiae deletion strains, locus YLR262C, strain YPT6 (second series), active compounds read low 0.949 | S. cerevisiae deletion strains, locus YLR262C, strain YPT6, active compounds read low 1.01 | S. cerevisiae deletion strains, locus YLR268W, strain sec22, active compounds read low 0.996 | S. cerevisiae deletion strains, locus YLR330W, strain CHS5, active compounds read low 1.01 | S. cerevisiae deletion strains, locus YLR342W, strain FKS1 (second series), active compounds read low 0.985 | S. cerevisiae deletion strains, locus YLR342W, strain FKS1, active compounds read low 0.997 | S. cerevisiae deletion strains, locus YLR357W, strain rsc2, active compounds read low 1.1 | S. cerevisiae deletion strains, locus YLR370C, strain arc18, active compounds read low 1.06 | S. cerevisiae deletion strains, locus YLR371W, strain rom2, active compounds read low 0.989 | S. cerevisiae deletion strains, locus YLR384C, strain iki3, active compounds read low 1.02 | S. cerevisiae deletion strains, locus YLR418C, strain cdc73, active compounds read low 0.984 | S. cerevisiae deletion strains, locus YML016C, strain PPZ1, active compounds read low 1.02 | S. cerevisiae deletion strains, locus YML032C, strain rad52, active compounds read low 0.979 | S. cerevisiae deletion strains, locus YML120C, strain ndi1, active compounds read low 0.997 | S. cerevisiae deletion strains, locus YML124C, strain tub3, active compounds read low 0.985 | S. cerevisiae deletion strains, locus YMR058W, strain fet3, active compounds read low 0.987 | S. cerevisiae deletion strains, locus YMR078C, strain ctf18, active compounds read low 0.975 | S. cerevisiae deletion strains, locus YMR125W, strain sto1, active compounds read low 1.05 | S. cerevisiae deletion strains, locus YMR129W, active compounds read low 1.01 | S. cerevisiae deletion strains, locus YMR205C, strain PFK2, active compounds read low 0.947 | S. cerevisiae deletion strains, locus YMR223W, strain ubp8, active compounds read low 0.982 | S. cerevisiae deletion strains, locus YMR231W, strain pep5, active compounds read low 1 | S. cerevisiae deletion strains, locus YMR263W, strain SAP30, active compounds read low 1.01 | S. cerevisiae deletion strains, locus YMR307W, strain GAS1, active compounds read low 0.908 | S. cerevisiae deletion strains, locus YNL067W, strain RPL9B, active compounds read low 1.01 | S. cerevisiae deletion strains, locus YNL128W, strain TEP1, active compounds read low 1.02 | S. cerevisiae deletion strains, locus YNL153C, strain GIM3, active compounds read low 1.02 | S. cerevisiae deletion strains, locus YNL209W, strain ssb2, active compounds read low 1.01 | S. cerevisiae deletion strains, locus YNL233W, strain BNI4, active compounds read low 0.998 | S. cerevisiae deletion strains, locus YNL248C, strain rpa49, active compounds read low 0.967 | S. cerevisiae deletion strains, locus YNL250W, strain rad50, active compounds read low 0.987 | S. cerevisiae deletion strains, locus YNL271C, strain bni1, active compounds read low 0.989 | S. cerevisiae deletion strains, locus YNL298W, strain CLA4, active compounds read low 0.981 | S. cerevisiae deletion strains, locus YNL307C, strain MCK1, active compounds read low 0.979 | S. cerevisiae deletion strains, locus YNL322C, strain KRE1 (second series), active compounds read low 1.01 | S. cerevisiae deletion strains, locus YNL322C, strain KRE1, active compounds read low 1.02 | S. cerevisiae deletion strains, locus YNR049C, strain mso1, active compounds read low 1 | S. cerevisiae deletion strains, locus YNR052C, strain pop2, active compounds read low 0.984 | S. cerevisiae deletion strains, locus YOL006C, strain TOP1, active compounds read low 1.01 | S. cerevisiae deletion strains, locus YOL012C, strain htz1 1.06 | S. cerevisiae deletion strains, locus YOL147C, strain pex11, active compounds read low 0.985 | S. cerevisiae deletion strains, locus YOR001W, strain rrp6, active compounds read low 0.99 | S. cerevisiae deletion strains, locus YOR061W, strain CKA2, active compounds read low 1.01 | S. cerevisiae deletion strains, locus YOR069W, strain VPS5, active compounds read low 1.01 | S. cerevisiae deletion strains, locus YOR070C, strain gyp1, active compounds read low 0.978 | S. cerevisiae deletion strains, locus YOR080W, strain dia2, active compounds read low 1.03 | S. cerevisiae deletion strains, locus YOR083W, strain WHI5, active compounds read low 0.951 | S. cerevisiae deletion strains, locus YOR106W, strain vam3, active compounds read low 0.968 | S. cerevisiae deletion strains, locus YOR136W, strain idh2, active compounds read low 0.985 | S. cerevisiae deletion strains, locus YOR144C, strain elg1, active compounds read low 0.992 | S. cerevisiae deletion strains, locus YOR184W, strain ser1, active compounds read low 0.958 | S. cerevisiae deletion strains, locus YOR265W, strain rbl2, active compounds read low 1.01 | S. cerevisiae deletion strains, locus YOR270C, strain vph1, active compounds read low 0.791 | S. cerevisiae deletion strains, locus YOR290C, strain snf2, active compounds read low 0.994 | S. cerevisiae deletion strains, locus YOR316C, strain cot1, active compounds read low 0.992 | S. cerevisiae deletion strains, locus YPL051W, strain arl3, active compounds read low 0.96 | S. cerevisiae deletion strains, locus YPL055C, strain LGE1, active compounds read low 1.01 | S. cerevisiae deletion strains, locus YPL078C, strain atp4, active compounds read low 0.988 | S. cerevisiae deletion strains, locus YPL106C, strain sse1, active compounds read low 1.08 | S. cerevisiae deletion strains, locus YPL240C, strain hsp82, active compounds read low 1.03 | S. cerevisiae deletion strains, locus YPL241C, strain CIN2, active compounds read low 1.01 | S. cerevisiae deletion strains, locus YPR119W, strain clb2, active compounds read low 0.981 | S. cerevisiae deletion strains, locus YPR141C, strain kar3, active compounds read low 0.988 | S. cerevisiae deletion strains, locus YPR163C, strain tif3, active compounds read low 0.98 | S. cerevisiae deletion strains, locus YPR167C, strain met16, active compounds read low 0.983 | S. cerevisiae deletion strains, strain wtn01, active compounds read low 0.989 | S. cerevisiae strains, strain wild type, active compounds read low 1.01
